Hits are enriched below; roughly 11% of the tested compounds scored in any of these assays.
HEK293 tox = kills HEK 293 cells; Potency, µM (top dose mostly 115 µM), for the others: at the top dose activity change, negative = cytotoxicity, actives largely listed as inhibitors; 94,000 compounds, 6.6% hits; HEK 293 viability, ATP luminescence (CellTiter-Glo), 48-72 h; also: nearly all actives have a fitted effect of over 60% in size
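Viability of HEK 293 cells, plated at 250 cells/well, was judged by cellular ATP after compound treatment for 48 or 72 hr. Luminescence was imaged 10 min after CellTiter-Glo addition at room temperature.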
hNpr1 antagonist = antagonists of human natriuretic peptide receptor Npr1; Potency, µM (titrated, usually from 46.3 µM), inactives show at the highest dose activity change, negative = inhibition, actives largely listed as inhibitors; HEK293 hNpr1 GloSensor cGMP, ANP-stimulated luminescence; P16066; 76,000 compounds, 1.6% hits; AID 1347048; calls by dose curve; also: nearly all actives have a fitted effect of over 60% in size
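Compound pre-incubated 30 min at room temperature on GloSensor-loaded HEK293 cells stably carrying hNpr1 and the pGS-40F cGMP biosensor. Stimulation uses hNppA at 0.1 nM final; luminescence is taken at baseline and 20 min post-agonist.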
3T3 cytotox = NIH 3T3 cell cytotoxicity. Potency, µM (doses to about 96.7 µM), for the others: at the highest dose activity change, negative = cytotoxicity, hits mostly inhibitors. NIH 3T3 viability, CellTiter-Glo ATP luminescence, 48-72 h. 94,000 compounds, 4.3% hits; also: nearly all actives have a fitted effect of over 55% in size
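Viability of NIH 3T3 cells after 48 or 72 hr compound treatment at 37 °C was assessed by CellTiter-Glo, with luminescence imaged following a 10 min room-temperature step.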
Luciferase inh = blocks purified firefly luciferase enzyme activity. purified P. pyralis luciferase, luminescence, biochemical. Potency, µM (series often up to 115 µM), most hits filed as inhibitors. 76,000 compounds, 2.5% hits; also: nearly all actives have a fitted effect of over 65% in size
Target sequence (P08659 whole entry, looked up): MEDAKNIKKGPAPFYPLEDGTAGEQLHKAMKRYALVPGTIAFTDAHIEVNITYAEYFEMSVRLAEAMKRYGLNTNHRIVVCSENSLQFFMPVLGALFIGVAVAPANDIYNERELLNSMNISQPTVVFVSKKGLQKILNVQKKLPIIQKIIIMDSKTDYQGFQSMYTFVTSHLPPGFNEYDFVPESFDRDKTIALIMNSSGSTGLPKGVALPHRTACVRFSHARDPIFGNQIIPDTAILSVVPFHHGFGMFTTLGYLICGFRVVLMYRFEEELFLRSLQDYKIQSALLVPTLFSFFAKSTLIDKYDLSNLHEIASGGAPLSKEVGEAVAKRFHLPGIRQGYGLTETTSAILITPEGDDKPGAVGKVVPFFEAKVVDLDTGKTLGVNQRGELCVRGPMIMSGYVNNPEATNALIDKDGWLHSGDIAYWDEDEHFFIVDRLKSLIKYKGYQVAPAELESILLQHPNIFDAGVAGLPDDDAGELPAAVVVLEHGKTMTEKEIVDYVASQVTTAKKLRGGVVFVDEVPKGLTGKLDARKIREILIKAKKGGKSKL
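Inhibitors were tested against purified firefly luciferase in a biochemical, low-substrate format (both substrates at 10uM) and luminescence measured with a CCD imager.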
Starred values were filed as active, the others as inactive; [ ] = another dose, or the depositor's remark. Unless noted, calls follow the shape of the dose curve; as a rule, active = well fitted curve in the direction sought with a large enough effect; inconclusive = small, poorly fitted or top-dose-only effect, or another doubt; inactive = no such curve, though single readings can be large; an effect the other way counts as inactive or inconclusive. % is scaled to controls: 0 for no effect and ±100 for the full control effect; potency is read from the fitted curve at half-maximal effect.

Cc1ccc(Nc2ccnc(N3CCC(C(=O)NCCCc4ccccc4)CC3)n2)cc1 was read as HEK293 tox inconclusive and 3T3 cytotox 13µM*.
For Cc1cccc(C(=O)N2CCCCCCNC(=O)[C@@H]3C[C@@H](c4nc(C(C)C)no4)C[C@@H]32)c1 the results were HEK293 tox -38%, hNpr1 antagonist -2%, 3T3 cytotox -26% and Luciferase inh inactive.
`Cc1nnc(-c2cc(-c3cccc(O)c3)ccn2)n1CCc1ccccc1` gave HEK293 tox inconclusive, hNpr1 antagonist -14%[70.6 µM], 3T3 cytotox 100µM* and Luciferase inh inactive.
`Cc1cc(F)ccc1-c1[nH]nc2ncc(-c3ccsc3)nc12` gave HEK293 tox inconclusive, hNpr1 antagonist -1%[70.6 µM], 3T3 cytotox 20µM* and Luciferase inh inactive.
O=C1Nc2ccccc2CN(Cc2ccc(Cl)cc2)C12CCNC2 (centres undefined) was read as HEK293 tox 50µM* and 3T3 cytotox inconclusive.
`Cc1nn2c(c1-c1cccnc1N1CCOCC1)N(CCC(C)C)CCC2` gave HEK293 tox 40µM*, hNpr1 antagonist -25%[70.6 µM], 3T3 cytotox inconclusive and Luciferase inh inactive.
For COCCN1Cc2ccc(NCC(C)C)nc2C(C)(C(=O)Nc2ccccc2)C1 (centres undefined) the results were HEK293 tox inconclusive, hNpr1 antagonist -12%[70.6 µM], 3T3 cytotox inconclusive and Luciferase inh inactive.
CCN(Cc1ccc(C)o1)C(=O)c1ccc2nc(-c3ccc(F)cc3)cn2c1 was read as HEK293 tox inconclusive, hNpr1 antagonist -15%, 3T3 cytotox inconclusive and Luciferase inh 40µM*.
Screening CC(C)CCNC(=O)c1ccc(-c2ccc(N3CCSCC3)nc2)cc1 returned HEK293 tox -28%, hNpr1 antagonist -7%, 3T3 cytotox inactive and Luciferase inh inconclusive.
COc1ccccc1CN1CC(CNC(=O)Nc2ccccc2)C2(C1)CN(c1ccccc1)C2 (centres undefined) was read as HEK293 tox 79µM*, hNpr1 antagonist -15%, 3T3 cytotox inconclusive and Luciferase inh inactive.
CC(=O)Nc1ccc(CN2CCN(c3cc(Cl)ncn3)C(=O)C2)cc1 was read as HEK293 tox 10µM*, hNpr1 antagonist 22%, 3T3 cytotox 35µM* and Luciferase inh inactive.
Screening COc1ccc(NC(=O)CCc2ccc3c(c2)CN(C(=O)NC(C)C)CCO3)cn1 returned HEK293 tox 79µM*, hNpr1 antagonist -30%, 3T3 cytotox -10% and Luciferase inh inactive.
`O=C(C1CCCN(Cc2cccc(-c3cccs3)c2)C1)N1CCC(c2ccccc2)CC1` (centres undefined) gave HEK293 tox 45µM* and 3T3 cytotox 40µM*.
`O=C(Nc1cc(C2CC2)nn1-c1ccccc1)c1ccc2ccccc2n1` gave HEK293 tox -29%[172 µM] and 3T3 cytotox -32%[138 µM].
Screening CC(=O)NC1CCN(c2ccnc3ccnn23)C1 (centres undefined) returned HEK293 tox -11%[172 µM] and 3T3 cytotox -10%[138 µM].
Screening COc1ccc2nc([C@H]3CCN(Cc4ccc(F)cc4)C3)[nH]c2c1 returned HEK293 tox 79µM*, hNpr1 antagonist -15%[70.6 µM], 3T3 cytotox 112µM* and Luciferase inh 50µM*.
COc1ccc(Cl)cc1-c1ccc2c(c1)C(=O)N1CC[C@H](NC(=O)c3cccs3)C[C@H]1C(=O)N2 was read as HEK293 tox 32µM*, hNpr1 antagonist -25%, 3T3 cytotox inconclusive and Luciferase inh inactive.
CN(C)Cc1cc(CC2(NCc3ccc(F)cc3)COC2)no1 was read as HEK293 tox -18%[172 µM], hNpr1 antagonist 3%[70.6 µM], 3T3 cytotox -1%[174 µM] and Luciferase inh inactive.
For COCCNC(=O)[C@H]1C[C@H](Oc2ccccc2)CN1Cc1cccn1C the results were HEK293 tox inconclusive, hNpr1 antagonist 5%, 3T3 cytotox -1% and Luciferase inh inactive.
`COc1ccc(OCc2nnc(C(=O)N3CCC[C@@H]3c3nc4ccccc4[nH]3)n2-c2ccccc2)cc1` gave HEK293 tox -11%, hNpr1 antagonist 4%, 3T3 cytotox 11µM* and Luciferase inh inactive.
For COCCCn1c(=O)c(C(=O)N2CCN(C(=O)c3ccccc3Cl)CC2)nc2cccnc21 the results were HEK293 tox -14% and 3T3 cytotox -18%.
Screening O=S(=O)(c1ccc2c(c1)CCC2)N1CCCCC1c1nc(CCOCC2CC2)no1 (centres undefined) returned HEK293 tox 40µM*, hNpr1 antagonist -12%, 3T3 cytotox 28µM* and Luciferase inh inactive.
For O=[S+]1([O-])NC2(CCN(Cc3ccccc3C(F)(F)F)C2)CNc2ccccc21 (centres undefined) the results were HEK293 tox 40µM*, hNpr1 antagonist -3%, 3T3 cytotox inconclusive and Luciferase inh inactive.
`COCCc1noc(CC2CCOC3(CCN(C(=O)c4ccc(OC)cc4)CC3)C2)n1` (centres undefined) gave HEK293 tox -4% and 3T3 cytotox -6%.
`COc1ccccc1CCC(=O)N1CCc2nn(C)c(=O)n2CC1` gave HEK293 tox inactive, hNpr1 antagonist 6%, 3T3 cytotox -4% and Luciferase inh inactive.
For Cn1nc(C(=O)NCc2cccnc2)c2c1CN(C(=O)COc1ccccc1)C2 the results were HEK293 tox -15% and 3T3 cytotox -16%.
For CCc1nc(-c2c3n(c(=O)n(Cc4ccc(F)c(F)c4)c2=O)CCCCC3)no1 the results were HEK293 tox -29%, hNpr1 antagonist 0%, 3T3 cytotox inconclusive and Luciferase inh inactive.
For CCCC(=O)Nc1cc(-c2ccccn2)nn1-c1ccccc1 the results were HEK293 tox -3%[172 µM] and 3T3 cytotox -14%[138 µM].
`COCc1nncn1C1CCN(S(=O)(=O)c2cccc(Cl)c2)CC1` gave HEK293 tox 1%, hNpr1 antagonist 0%, 3T3 cytotox -2% and Luciferase inh inactive.
Fc1ccc(CN2CCN(C3CCNC3)CC2)cc1Cl (centres undefined) was read as HEK293 tox -20%, hNpr1 antagonist 8%, 3T3 cytotox -8% and Luciferase inh inactive.
`Cc1ccc(NC(=O)Cn2c(-c3ccc(F)cc3)nc(C)cc2=O)c(C)c1` gave HEK293 tox 11%, hNpr1 antagonist 5%, 3T3 cytotox inactive and Luciferase inh inactive.
Screening CC1=C[C@@H](CNC(=O)Nc2ccccc2)[C@H](C(C)C)C[C@H]1Cc1nnc(-c2ccncc2)o1 returned HEK293 tox 22µM*, hNpr1 antagonist inconclusive, 3T3 cytotox inconclusive and Luciferase inh inactive.
Screening O=C(NCc1ccccc1Cl)c1ccc2nnc(C3CCCC3)n2c1 returned HEK293 tox inconclusive and 3T3 cytotox 35µM*.

Source: PubChem BioAssay
